pS6 MEF inh: reduces mTORC1 signaling in Tsc2 and p53 null MEF cells | 0.78% of 44,000 active | Tsc2-/- p53-/- MEF, phospho-rpS6 immunofluorescence/PI, 24 h | Potency, µM (titrated, usually from 38.3 µM), usual class: inhibitors; also: nearly all actives have a fitted effect of over 50% in size
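Cell-based qHTS: Tsc2-/- p53-/- MEF, 24 h cpd, 37 °C; fix/perm, anti-phospho-S6 Alexa-488 + PI; Acumen 488 nm scan; pS6/PI ratio, % positive cells; rapamycin 7.5 nM = inhibition ref; PI count = viability.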
S16 F2sN tox: cytotoxicity in S16 Pmp22-F2sN Schwann cells; 0.48% of 43,000 active; S16 Pmp22-F2sN Schwann cells viability, CellTiter-Glo, 24 h; Potency, µM (series often up to 57.5 µM), most hits filed as cytotoxic; also: nearly all actives have a fitted effect of over 65% in size
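Rat S16 Schwann reporter line, 24 h treatment with library compounds delivered at 23 nL per well. Cell viability by CellTiter-Glo luminescence.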
GALC G270D up: enhancers of human galactocerebrosidase G270D mutant activity in cells. P54803. 145M-Twi-hGALC-G270D cells (Twitcher mouse brain line with human GALC G270D), HMU-beta-Gal fluorescence, 48 h. Potency, µM (doses to about 57.5 µM), most hits filed as activators. 0.1% of 45,000 active; also: nearly all actives have a fitted effect of over 65% in size
Target sequence (P54803 whole entry G286D): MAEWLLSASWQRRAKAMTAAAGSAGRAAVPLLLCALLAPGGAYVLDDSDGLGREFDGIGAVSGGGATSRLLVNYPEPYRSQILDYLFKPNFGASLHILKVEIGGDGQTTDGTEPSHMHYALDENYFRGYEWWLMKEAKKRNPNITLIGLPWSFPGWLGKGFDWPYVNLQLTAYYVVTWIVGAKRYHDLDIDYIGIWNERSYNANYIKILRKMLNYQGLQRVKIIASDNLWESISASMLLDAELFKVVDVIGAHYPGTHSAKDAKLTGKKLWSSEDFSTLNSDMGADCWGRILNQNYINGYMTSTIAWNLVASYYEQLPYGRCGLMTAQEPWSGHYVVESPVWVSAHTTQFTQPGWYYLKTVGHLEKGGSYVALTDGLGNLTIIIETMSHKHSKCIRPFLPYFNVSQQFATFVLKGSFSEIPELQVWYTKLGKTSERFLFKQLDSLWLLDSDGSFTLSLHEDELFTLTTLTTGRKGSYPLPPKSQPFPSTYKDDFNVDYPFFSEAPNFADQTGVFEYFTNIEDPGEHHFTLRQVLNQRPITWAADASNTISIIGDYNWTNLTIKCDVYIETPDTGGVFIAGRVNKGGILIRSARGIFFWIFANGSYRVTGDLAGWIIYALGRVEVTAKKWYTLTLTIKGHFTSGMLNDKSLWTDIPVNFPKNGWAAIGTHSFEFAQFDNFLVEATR
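Fluorogenic HMU-b-Gal hydrolysis (0.1 mM final, pH 5.2 citrate-phosphate with 1 mg/mL sodium taurocholate; carbonate stop buffer) measures mutant GALC activity after compound treatment of live 145M-Twi Twitcher brain cells stably carrying human GALC-G270D, with wild-type GALC line alongside; activation sought.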
PMP22 txn: modulators of PMP22 gene transcription in S16 Schwann cells; S16 Pmp22-F2sN Schwann cells (luciferase reporters placed in the Pmp22 gene), FLuc/NLuc coincidence luminescence, 24 h; Potency, µM (highest dose often 57.5 µM), most hits filed as inhibitors; 2% of 43,000 active; active = clear falling dose curves in both reporters; inconclusive = both reporters move, but less clearly or upward; inactive = either reporter flat; the % is the NLuc reporter signal
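qHTS, 1536-well. Cells seeded, compounds added by pin tool, 24 h 37C. Nano-Glo reagent 1 (lysis/FLuc), 10 min RT, read; Stop&Glo, 10 min RT, read NLuc.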
SKOV3 invasion: ovarian cancer metastasis inhibition, 3D TME model; Potency, µM (titrated, usually from 45.8 µM), hits mostly inhibitors; SKOV3ip1-GFP adhesion/invasion on 3D omental model, fluorescence; 0.1% of 46,000 active; AID 1963576; also: nearly all actives have a fitted effect of over 65% in size
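qHTS, 4-pt dose (0.36-46 umol/L); SKOV3ip1-GFP, 1,200 cells/well, no FBS; primary omental fibroblast/mesothelial co-culture 48 h pre-grown; 2 h RT + 16 h 37 C; PBS wash, 4% PFA; GFP count 488/509 nm.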
Hits are given with their value; – = inactive; ? = inconclusive; · = not tested or not shown; [ ] = remark or other dose. An excerpt weighted towards active compounds, which were near 2.6% of everything screened. Unless noted, calls follow the shape of the dose curve; as a rule, active = well fitted curve in the direction sought with a large enough effect; inconclusive = small, poorly fitted or top-dose-only effect, or another doubt; inactive = no such curve, though single readings can be large; an effect the other way counts as inactive or inconclusive.

SMILES	pS6 MEF inh	S16 F2sN tox	GALC G270D up	PMP22 txn	SKOV3 invasion
CCOC(=O)c1cccc(NS(=O)(=O)c2ccc(-c3cnc(C4CC4)o3)cc2)c1	–	?	–	11µM	–
COc1ccccc1-c1cccc(-c2c(O)c3cc(C#N)c(Cl)cc3[nH]c2=O)c1	·	·	·	·	–
O=S(=O)(c1ccc(Cl)cc1)N1CCC(c2ccncc2)CC1	–	–	–	–	–
CCOc1cc2ncc(C#N)c(Nc3ccc(OCc4ccccn4)c(Cl)c3)c2cc1NC(=O)C=CCN(C)C	·	·	·	·	–
CCc1ccc(C(=O)c2cn(CC(=O)Nc3cc(F)ccc3F)c3nc(C)ccc3c2=O)cc1	–	–	4µM	–	–
Cn1cc(C2=C(c3c4n(c5ccccc35)CCC(CN)C4)C(=O)NC2=O)c2ccccc21 (centres undefined)	·	·	·	·	–
CC(C)Cc1ccc(S(=O)(=O)N2CCC(c3ccncc3)CC2)cc1	18µM	?	–	?	?
Cc1ccc(C(C)C)c(OCC(=O)Nc2cc(-c3nc4ccccc4[nH]3)ccc2C)c1	13µM	?	–	?	–
COc1ccc(N2CCN(C(=O)c3ccc4c(=O)n(CCc5ccc(OC)c(OC)c5)c(=O)[nH]c4c3)CC2)cc1	–	?	–	13µM	–
O=C(CCS(=O)(=O)c1cc(Br)cc2c1N(C(=O)C1CC1)CC2)N1CCN(c2ccc(F)cc2)CC1	–	–	–	?	–
CCOC(=O)C1CCCN(c2c(C(=O)c3ccc(C)cc3)cnc3ccc(OCC)cc23)C1 (centres undefined)	–	–	–	?	–
CCC1=Nc2cc(C(=O)NC3CCCC3)ccc2Sc2ccc(Br)cc21	–	?	–	10µM	–
COc1ccc(F)cc1S(=O)(=O)NCC(c1ccco1)S(=O)(=O)c1cccs1 (centres undefined)	–	13µM	–	9.5µM	–
CCc1ccc2nc(N3CCC(C(=O)NCCC(C)C)CC3)sc2c1	–	–	–	?	–
CCCN(CCC)CCCNC(=O)C1CCN(c2nc3ccc(CC)cc3s2)CC1	16µM	28µM	–	?	?
CCNC(=O)Nc1ccc(Oc2ncnc(N)c2C=NOC)cc1Cl	·	·	·	·	–
Cc1cccc(N2CCN(c3ncnc4onc(C)c34)CC2C)c1 (centres undefined)	–	?	–	11µM	–
CCCN(CCC)CCNC(=O)C1CCN(c2nc3ccc(CC)cc3s2)CC1	16µM	?	–	?	?
CCN(CC)CCn1c(=N)n(CC(O)COc2ccccc2C)c2ccccc21 (centres undefined)	12µM	28µM	–	?	?
COc1ccc(S(=O)(=O)NCC(c2ccco2)S(=O)(=O)c2ccc(C)cc2)cc1C (centres undefined)	–	?	–	?	–
FC(F)(F)c1cccc(Nc2c3c(nc4ccc(Cl)cc24)CCC3)c1	5.8µM	?	–	?	–
Cc1ccc2occ(CC(=O)Nc3ccc(Cl)c(C(F)(F)F)c3)c2c1	12µM	?	–	?	–
COc1ccc(OC)c(NC(=O)c2nnn(CC(=O)Nc3ccc(C(C)C)cc3)c2N)c1	16µM	–	–	–	–
COc1ccc(F)cc1S(=O)(=O)NCC(c1ccco1)S(=O)(=O)c1ccc(F)cc1 (centres undefined)	–	16µM	–	19µM	–
CCn1c(-c2nonc2N)nc2cncc(CNC3CCNCC3)c21	·	·	·	·	–
SMILES	pS6 MEF inh	S16 F2sN tox	GALC G270D up	PMP22 txn	SKOV3 invasion
Cn1c(=O)c2cc(C(=O)NCCCN3CCN(c4ccccc4F)CC3)sc2c2ccccc21	–	–	–	?	–
Oc1ccc(NCc2ccccc2OCc2ccc(Cl)cc2)cc1	?	20µM	–	?	–
CCN(CC)CCn1c(=N)n(CCOc2ccccc2Cl)c2ccccc21	5.8µM	28µM	–	?	?
CCOC(=O)c1c(C)[nH]c(C)c1S(=O)(=O)N1CCN(c2cccc(C(F)(F)F)c2)CC1	–	?	1.1µM	?	–
O=S(=O)(NCC(c1ccco1)S(=O)(=O)c1cccs1)c1ccc(F)c(C(F)(F)F)c1 (centres undefined)	–	2.5µM	–	7.3µM	–
O=C(O)C1=CC(O)C(O)[C@H](O)C1 (some centres undefined)	·	·	·	·	–
O=S(=O)(Nc1cccc(Cl)c1)c1ccc2[nH]c3c(c2c1)CCCCCC3	–	?	–	?	–
O=S(=O)(c1ccccc1)c1nc(-c2ccc(F)cc2)oc1N1CCOCC1	–	–	–	–	–
Cc1ccccc1CNC(=O)CCCn1c(=O)c2cccn2c2ccccc21	–	–	–	16µM	–
COc1cc(Cl)c(NS(=O)(=O)c2ccc(-c3cnc(C4CC4)o3)cc2)c(OC)c1	–	1.3µM	–	3µM	–
CC(=O)c1ccc(NS(=O)(=O)c2ccc(-c3cnc(C4CC4)o3)cc2)cc1	–	–	–	–	–
Oc1ccc(NCc2ccccc2OCc2ccccc2)cc1	?	20µM	–	7.3µM	–
O=C(O)c1ccc(-c2cc3cccnc3c(-c3ccc4nonc4c3)n2)cc1	·	·	·	·	–
Cc1ccc(C(Nc2ccccn2)c2ccc3cccnc3c2O)cc1 (centres undefined)	–	32µM	–	?	–
COc1cccc(CNC(=O)CCCn2c(=O)c3cccn3c3cccnc32)c1OC	–	–	–	–	–
COc1cc(-c2nc3cnccn3c2Nc2ccc(C(C)C)cc2)ccc1O	15µM	?	–	?	–
FC(F)(F)c1ccc(C=Cc2nc(COc3ccc(CCCCn4ccnn4)cc3)co2)cc1	·	·	·	·	–
Cc1c(N)cccc1C(F)(F)F	·	·	–	·	·
CCC1=Nc2cc(C(=O)NC3CCC(C)CC3)ccc2Sc2ccc(C)cc21 (centres undefined)	?	–	–	5.7µM	–
COc1nccc(-c2c(-c3ccc(F)cc3)ncn2C2CCNCC2)n1	·	·	·	·	–
O=c1[nH]sc2cc(Cl)ccc12	·	·	–	·	·
CC(C)(Oc1ccc(Cl)cc1)C(=O)OCCCOC(=O)C(C)(C)Oc1ccc(Cl)cc1	·	·	–	·	·
Cc1ccc(S(=O)(=O)c2nnn3c2nc(N2CCC(C(N)=O)CC2)c2cc(Cl)ccc23)cc1C	–	?	–	16µM	–
COc1ccc(-n2c(SCC(=O)c3ccc(Cl)cc3)nc3c([nH]c4ccccc43)c2=O)cc1	–	–	–	–	–
CC(C)(C)[C@H](NC(=O)c1ccc(N)c(Cl)c1)C(=O)N1CCC[C@@H]1C(=O)N[C@H](C#N)CC(=O)O	·	·	·	·	–[3.51 µM]
O=C(CCS(=O)(=O)c1ccccc1)N(Cc1cccnc1)c1nc2ccc(F)cc2s1	?	4.5µM	–	11µM	?
Cc1ccc(Cl)cc1N1CCN(C(=O)c2ccc(CS(=O)(=O)c3ccc(Br)cc3)o2)CC1	–	?	–	?	–
COc1ccc(NC(=O)c2nnn(CC(=O)Nc3ccc(C)c(C)c3)c2N)cc1OC	–	–	–	–	–

Assay outcomes as filed in PubChem BioAssay.
